This is a sample that favours compounds with a hit; in the whole collection about 3% have one here.
aSyn UTR inh = MLPCN primary screen, SNCA 5' untranslated region; hit rate 0.82% among 300,000; inhibition, % (tested at 7.5 µM); alpha-synuclein 5'UTR reporter, inhibitor activity; in the data active means inhibition above about 60%; inconclusive means no clear call, values can overlap the other calls;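 further: H4 neuroglioblastoma cells stably carrying SNCA 5'UTR luciferase fusion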
CSC inhib = blocks cancer stem cells; cancer stem cell-like cells viability, luminescence; inhibition, % at 7.5 µM; hit rate 1.1% among 300,000; AID 2717; in the data active means inhibition above about 75%; inconclusive means no clear call, values can overlap the other calls; tested in HMLE shEcad cells
IEC-6 tox = IEC-6 cytotoxicity, counter-screen for KLF5 inhibitors | inhibition, % at 5 µM | luminescence viability | hit rate 0.78% among 290,000; in the data active means inhibition above about 22%
SKKanGAS inh = inhibitors of SKKanGAS S. pyogenes growth in kanamycin (SK-promoter or general growth effect) | hit rate 1.3% among 300,000 | inhibition, % at 7.5 µM | BacTiter-Glo, 6 h | AID 1662;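 active means mean replicate score, as percent of positive control median, at least 50; inconclusive means mean below 50 but one replicate at or above 50; inactive means mean and every replicate below 50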;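 further: strain carries kanamycin resistance gene driven by streptokinase promoter and grows in 40 µg/ml kanamycin; loss of luminescence reflects streptokinase promoter inhibition or plain growth inhibition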
KLF5 inhibitor = inhibitors of KLF5 expression; hit rate 0.23% among 290,000; inhibition, % at 5 µM; DLD-1 KLF5 promoter-luciferase reporter, luminescence;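 active means inhibition above a per-plate limit of that plate's mean compound inhibition plus 3 SD, cut at about 60% in these data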;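 further: higher means less KLF5 promoter-driven luciferase light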
Each line names hits and unclear results; the compound was inactive in the other large screens.

CCCCCCSc1cccc(-c2nc3ccc(Cl)cn3c2NCc2ccccc2)c1	CSC inhib 76 (no result: IEC-6 tox, KLF5 inhibitor)
Cc1cc(C)n2c(SCC(=O)NC3CCCCC3)nnc2n1	none
CCn1ccc(C(=O)NC2C(=O)N3C(C(=O)O)=C(C)CSC23)n1 (stereo not given)	none
Cc1cc(OCc2nc(-c3ccncc3)no2)cc(C)c1Cl	none
CCC1(c2ccccc2)NC(=O)N(CC(=O)Nc2ccc(OC)nc2)C1=O (stereo not given)	none
COc1ccc(CC(=O)Nc2nc(-c3ccc(F)c(F)c3)cs2)cc1	none
O=C(NC(=O)c1ccccc1)Nc1ccccc1	aSyn UTR inh 72
COc1cc(/C=N/Nc2ccc(F)cc2F)cc(OC)c1O	CSC inhib 95
COc1ccc(-c2sc3ccccc3c2-c2ccc(O)cc2)cc1	CSC inhib 107 (no result: aSyn UTR inh, IEC-6 tox, SKKanGAS inh, KLF5 inhibitor)
Cc1ccc(S(=O)(=O)N(C)C)cc1NC(=O)C(C)OC(=O)C1CCC1 (stereo not given)	none (no result: aSyn UTR inh, IEC-6 tox, SKKanGAS inh, KLF5 inhibitor)
CCOc1ccc(OCc2cccc(C(=O)Nc3ccc(CN4CCCCC4)cc3)c2)cc1	aSyn UTR inh inconclusive, CSC inhib 79
COC(CNC(=O)CCc1c(C)nc2c(c(C)nn2-c2ccc(C)cc2)c1C)OC	none
CCOCCCNC(=O)c1ccc(Cn2c(=S)[nH]c3c([nH]c4ccc(OC)cc43)c2=O)cc1	none
O=S(=O)(c1ccc(Cl)cc1)N1CCC(n2cnc3cc(C(F)(F)F)ccc32)CC1	CSC inhib 85
CCn1c(C)nc2cc(C(=O)NNC(=S)NC(=O)c3ccc(OC)cc3)ccc21	SKKanGAS inh 59
COCCNC(=O)CSc1nnc(-c2ccccc2F)n1Cc1ccccc1	none
Cc1ccc(N=C(N)N=C(N)N)c(C)c1	none
O=C(COC(=O)CCC(=O)c1ccccc1)Nc1nnc(-c2ccccc2)o1	none (no result: IEC-6 tox, KLF5 inhibitor)
COc1cccc(/C=N/Nc2ncnc3scc(-c4ccccc4)c23)c1O	aSyn UTR inh inconclusive, CSC inhib 111, SKKanGAS inh 82, KLF5 inhibitor 80
COc1cccc(/C=N/Nc2ncnc(Cl)c2N)c1O	aSyn UTR inh 89, CSC inhib 157
CSc1cccc(NC(=O)OC2CCCCCCCCCCC2)c1	SKKanGAS inh 66
Oc1c(Cl)cc(Cl)c2cccnc12	SKKanGAS inh 87 (no result: CSC inhib)
Cn1nnnc1Sc1ncnc2scc(-c3cccc(S(C)(=O)=O)c3)c12	none (no result: aSyn UTR inh, IEC-6 tox, SKKanGAS inh, KLF5 inhibitor)
COc1ccccc1N1CCN(C(=O)C2CC2)CC1	none (no result: IEC-6 tox, KLF5 inhibitor)
CN(C)S(=O)(=O)c1ccc(C(=O)NCc2nnc(SCC(=O)Nc3ccc(F)cc3)n2-c2ccc(F)cc2)cc1	none
Fc1ccc(CNC(=S)Nc2cccc(C(F)(F)F)c2)cc1	none
CCc1ccc2c(Cl)c(C(=O)N/N=C/c3c[nH]c4ccccc34)sc2c1	SKKanGAS inh 69
Cc1cccc(NC(=S)N2CCC(NC(=O)c3ccco3)CC2)c1	none (no result: CSC inhib)
O=C(Cc1ccc(Br)cc1)Nc1nc2ccccc2[nH]1	SKKanGAS inh 57
Cc1cc2nc3ccc(=[N+](C)C)cc-3sc2cc1N	aSyn UTR inh 91 (no result: CSC inhib)
O=C(Nc1sc2c(c1C(=O)O)CCCC2)c1ccc(F)cc1	none
CC(C)NC(=O)C1(S(=O)(=O)c2ccccc2)CC=CC1	none
CN(C)[C@@H]1CCC[C@@H]1OC(=O)C(c1ccccc1)c1ccccc1	none
Oc1cccc2ccc(/C=C/c3cccs3)nc12	SKKanGAS inh 120
O=C(O)CSCC(=O)N(Cc1ccccc1)c1nc(-c2ccccc2)c(-c2ccccc2)s1	SKKanGAS inh 94.1
O=c1c2ccccc2oc2cc(-c3ccc4[nH]ccc4c3)ccc12	CSC inhib 83, SKKanGAS inh 57 (no result: IEC-6 tox, KLF5 inhibitor)
COc1cc2sc3ccc(-c4ccc5[nH]ccc5c4)cc3c(=O)c2cc1OC	none (no result: IEC-6 tox, KLF5 inhibitor)
Cc1ccc(C)c(S(=O)(=O)/N=C2\C=C(NS(=O)(=O)c3ccccc3)C(=O)c3ccccc32)c1	SKKanGAS inh 107 (no result: CSC inhib)
O=C1N/C(=N\N=C\c2cccnc2)SC1Cc1ccc(SC(F)F)cc1 (stereo not given)	aSyn UTR inh inconclusive, CSC inhib 99, SKKanGAS inh 93
O=C(Nc1nnc(C2CC2)s1)c1n[nH]c(=O)c2ccccc12	none
Cc1ccc(CNC(=O)CCSCc2ccccc2F)cc1	none
COc1ccccc1CNC(=S)Nc1ccc2nc(N3CCN(C)CC3)cc(C)c2c1	CSC inhib 80
Cc1ccc2nc(/N=C(\N)NC(=O)NC3CCCCC3)nc(C)c2c1	SKKanGAS inh 53
Cc1ccn2c(NCc3ccccc3)c(-c3cccc(SC4CCCCC4)c3)nc2c1	CSC inhib 99 (no result: aSyn UTR inh, IEC-6 tox, SKKanGAS inh, KLF5 inhibitor)
COc1cc(/C=C2\SC(=S)N(CCC(=O)Nc3cccc(O)c3)C2=O)cc(OC)c1OC	SKKanGAS inh 57
O=C(N/N=C/c1ccoc1)c1cccc([N+](=O)[O-])c1	none (no result: aSyn UTR inh, SKKanGAS inh)
Cc1cccc(NC(=O)c2cc(-c3ccc(C)c(C)c3O)n[nH]2)c1	none
CCCCCCC(=O)NNC(=O)c1c(O)c2ccccc2n(CC)c1=O	SKKanGAS inh 111.6
CCCOC(c1ccccc1)(c1ccc(C(F)(F)F)cc1)C(Oc1nc(C)cc(C)n1)C(=O)O (stereo not given)	aSyn UTR inh inconclusive, KLF5 inhibitor 70
Cc1ncc(CO)c(/C=N/NC(=S)Nc2cccc(Cl)c2)c1O	none
CCc1ccc(-c2nc(CS(=O)CC(=O)NCCCN3CCC(C)CC3)c(C)o2)cc1 (stereo not given)	none
COC(=O)c1ccc(CN2CCc3ccccc32)cc1	none
COc1ccc(Nc2oc(COc3ccccc3OC)nc2C#N)cc1	aSyn UTR inh 98
CC/C(=N\N=C(/CC)c1ccccc1N)c1ccccc1N	none (no result: CSC inhib, IEC-6 tox, KLF5 inhibitor)
COc1ccc(OC)c(NC(=O)C(=O)NNC(=O)COc2ccc(Br)cc2C)c1	SKKanGAS inh 121
O=C(NC(=S)N1CCN(C(c2ccccc2)c2ccccc2)CC1)c1ccc(S(=O)(=O)N2CCOCC2)cc1	SKKanGAS inh 66
CCOc1ccc(Br)cc1S(=O)(=O)Nc1cccc(S(=O)(=O)N(C)C)c1	none
O=C(N/N=C/c1c[nH]c2ccccc12)c1ccn(Cc2ccc(Cl)cc2Cl)n1	SKKanGAS inh 55
CC[C@]12c3[nH]c4ccccc4c3CCN1C(=O)C(CC(=O)NCCCN(C)C)C[C@@H]2C(=O)N1CCN(C(=O)C2CC2)CC1 (stereo not given in full)	none (no result: aSyn UTR inh, IEC-6 tox, SKKanGAS inh, KLF5 inhibitor)
CN(CC(=O)Nc1ccccc1Br)C(=O)CNC(=O)Cc1cccc2ccccc12	none (no result: CSC inhib)
C=CCn1c(O)c(C2=c3ccccc3=NC2=O)sc1=Nc1ccc(O)cc1	CSC inhib 95 (no result: IEC-6 tox, KLF5 inhibitor)
COc1ccc(-c2cc(C(F)(F)F)c(C#N)c(SCC(=O)Nc3ccc(C)cc3)n2)cc1	none
COc1ccc(-c2sc3cc4c(cc3c2-c2ccc(OCCN3CCOCC3)cc2)OCO4)cc1	CSC inhib 125 (no result: aSyn UTR inh, IEC-6 tox, SKKanGAS inh, KLF5 inhibitor)
N#Cc1nc(-c2ccc(OCc3ccccc3Cl)cc2)oc1NCCCn1ccnc1	CSC inhib 94, SKKanGAS inh 74
NNC(=O)c1[nH]c2ccc(Br)cc2c1-c1ccccc1	none
c1ccc2sc(NC3=NCN(CC4CCCO4)CN3)nc2c1 (stereo not given)	none (no result: CSC inhib)
O=C(Nc1ccc(N2CCN(C(=O)c3ccc(Cl)cc3)CC2)cc1)c1ccc2c(c1)OCCO2	none (no result: CSC inhib, SKKanGAS inh)
CCCOc1ccc(-c2c(C(=O)N/N=C(\C)c3cccs3)nnn2-c2nonc2N)cc1	none
Cc1cc(Cl)ccc1NC(=S)NCCC(c1ccccc1)c1ccccc1	SKKanGAS inh 66
